This is one part of a sample in which hits are shown more often than they occur.
mcGAS RapidFire – blocks mouse cGAS cGAMP production | Q8C6L5 | recombinant mouse cGAS, cGAMP by RapidFire MS | inhibition, % at 12.5 µM | hit rate 0.18% among 130,000 | AID 1259397;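 active = inhibition of cGAS enzyme activity at or above 60%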;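 also: enzyme stimulated by 45 bp dsDNA with ATP and GTP substrates; cGAMP share of summed cGAMP plus half ATP and half GTP signals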
Target sequence (Q8C6L5 whole entry, looked up): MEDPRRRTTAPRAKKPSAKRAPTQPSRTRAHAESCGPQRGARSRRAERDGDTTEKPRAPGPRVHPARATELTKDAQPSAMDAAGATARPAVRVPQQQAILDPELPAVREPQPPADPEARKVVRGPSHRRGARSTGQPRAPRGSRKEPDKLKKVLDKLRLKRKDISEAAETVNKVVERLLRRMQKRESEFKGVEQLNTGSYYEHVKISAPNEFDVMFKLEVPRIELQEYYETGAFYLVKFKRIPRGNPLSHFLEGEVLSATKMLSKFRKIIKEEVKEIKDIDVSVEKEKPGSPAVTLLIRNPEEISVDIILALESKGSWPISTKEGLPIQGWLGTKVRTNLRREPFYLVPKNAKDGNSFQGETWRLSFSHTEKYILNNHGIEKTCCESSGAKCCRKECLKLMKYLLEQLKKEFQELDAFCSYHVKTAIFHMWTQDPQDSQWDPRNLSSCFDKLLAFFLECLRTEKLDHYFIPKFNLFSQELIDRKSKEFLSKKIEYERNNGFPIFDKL
* = called active by the depositor; ! = repeats disagree.

SMILES	mcGAS RapidFire
CCCC1C2CC(C)CC=C2C(C#N)C(=N)C1(C#N)C#N (stereo not drawn)	-6.9
CCn1cc(CN2CCCC(CNC(=O)c3ccc(-c4ccccc4)cc3)C2)cn1 (stereo not drawn)	-2.1
CCN1C(=CC=Cc2sc3ccccc3[n+]2CC)Sc2ccccc21	70.3*
O=c1[nH]c2c(-c3nc4ccccc4s3)c(O)cn2c2sc3c(c12)CCCC3	-8.2
Cc1ccccc1CC1(CO)CCCN(C(=O)c2ccccc2N(C)C)C1 (stereo not drawn)	90.6*
CCC(C)[n+]1c(C)cc(C=C2Sc3ccccc3N2CC)cc1C (stereo not drawn)	-10.4
CC1Oc2ccccc2N(Cc2ccccc2Cl)C1=O (stereo not drawn)	-14.6
Cc1ccc(C2=N/C(=C\C=C\c3ccccc3)C(=O)O2)cc1	32.3
CC1C(c2ccc(Cl)cc2)=[N+]([O-])C(C)(c2ccccc2)N1O (stereo not drawn)	-8.2
CCn1c(C2CCCNC2)nn(Cc2cc(=O)n3cc(C)sc3n2)c1=O (stereo not drawn)	-5.9
CCOC(=O)c1[nH]nc2c1C(=O)N(CC)C2=O	62.5*
COc1cc(C=C2C(=O)N(C)C(=O)N(C)C2=O)ccc1O	30.0
O=C(Nc1ccnn1C1CCN(C(=O)CCn2cncn2)CC1)C1CCCC1	-2.7
COc1cc(-c2cccc(C(=O)O)c2)ccc1NC(C)=O	-31.8
N#CCC(=O)Nc1sc2c(c1C(N)=O)CCCC2	91.0*
COC(=O)c1cc(NC(=O)c2ccc(Cl)cc2N2CCCC2=O)c(F)cc1F	-14.4
O=C(CCCc1ccc(Cl)cc1)N1CCC(CO)(Cc2cccc(C(F)(F)F)c2)CC1	-4.1
Cc1ccc(C2=NNC(=O)C3CCCCC23)cc1C (stereo not drawn)	-0.1
COc1cc(CN(C)Cc2oc(CO)cc(=O)c2O)ccc1OC(F)F	-30.6
N#CC(NC(=O)c1[nH]ncc1Br)c1cccc(Cl)c1 (stereo not drawn)	-16.9
O=C(O)C12CCCC(Br)(CCC1)C2	2.4
Cc1ccc(-c2nc(C=Nc3cccc(C)c3)c(O)o2)cc1	-13.9
COC(=O)c1sccc1N=Cc1c(O)n(C)c(=O)n(C)c1=O	-7.2
O=C(c1cc(S(=O)(=O)N2CCC(OCCN3CCCCC3)C2)c[nH]1)N1CCCC1 (stereo not drawn)	0.6
COc1ccc(CN(C)Cc2nnc(C(C)C)o2)cc1OC(F)F	81.3*
SMILES	mcGAS RapidFire
CCN1C(=O)NC(c2ccccc2[N+](=O)[O-])C(C(=O)OCCOC)=C1C (stereo not drawn)	-8.1
O=C(COCC1CC1)N1CCc2[nH]c3ccccc3c2C1	44.2
O=c1oc2c(O)c(O)cc3c(=O)oc4c(O)c(O)cc1c4c23	93.4*
Cc1ncc(COC(=O)C2Oc3ccccc3C2C)s1 (stereo not drawn)	2.6
Cc1ccccc1-n1ncc2c(C(C)C)nn(CC(=O)N(C(C)C)C(C)C)c(=O)c21	-4.9
O=C(O)C1CSC(c2cc(Br)c(O)c(Br)c2)N1 (stereo not drawn)	87.4*
Cc1cccc(C(=O)N2N=C(c3ccncc3)CC2(O)C(F)(F)F)c1O (stereo not drawn)	4.2
COc1cccc(-c2ccc3c(c2)N(Cc2ccc(F)cc2)C(=O)C(C)S3)c1 (stereo not drawn)	-9.9
Cc1ccc2ncc(CCNC(=O)CC(C)(C)O)n2c1	-1.9
COc1ccc(CN(C)C(=O)Nc2ccccc2OCC(C)C)cc1	-0.1
NC(=O)c1cc(NC(=O)Cc2ccc3c(c2)CCCC3)ccc1F	-4.6
CC#CCN1C(=O)C(CCC(=O)NCCc2c(C)[nH]c3ccccc23)NC(=O)c2ccccc21 (stereo not drawn)	-5.7
CCCCCC1=CCCC1=NNC(=S)NCCOC	-8.2
O=C(NC1CCS(=O)(=O)CC1)C1CC1c1ccc(Cl)cc1 (stereo not drawn)	-0.7
O[C@@]1(Cn2ncc3ccccc32)CCCN2CCCC[C@@H]21	-4.9
COC(=O)c1ccc(-c2noc(CN3CCSCC3)n2)cc1	-10.3
CC1=C(c2ccc(Cl)cc2)[N+](=O)C(C)(c2ccc(Br)cc2)N1[O-] (stereo not drawn)	90.3*
CCOC(=O)c1[nH]nc(-c2ccc(C)cc2)c1C	-12.7
CCOc1ccc2nc(NC(=O)CC)sc2c1	-5.5
Cn1cc(/C=C/C(=O)N2CCc3[nH]nc(-c4ccccc4)c3C2)cn1	-14.2
COC(=O)C1=C(C)NC(C)=C(C(=O)OCC(C)C)C1c1ccccc1[N+](=O)[O-] (stereo not drawn)	65.3*!
CN1CCC2(CCCN(c3cncc(C(=O)N4CCOCC4)n3)C2)C1 (stereo not drawn)	2.6
C=CCc1cc(C)cc(C)c1OCCN1CCN(C)CC1	-0.7
C=CCn1c(SCC(=O)NC2CCCCCCC2)nnc1C1CCCCC1	-4.9
CC(=O)OC[C@H]1O[C@@H](Oc2cc(OC(C)=O)c3c(=O)cc(-c4ccc(OC(C)=O)cc4)oc3c2)[C@H](OC(C)=O)[C@@H](OC(C)=O)[C@@H]1OC(C)=O	-4.0
SMILES	mcGAS RapidFire
C=CC[C@@H]1CC=C[C@@H](C)N1C(=O)c1cc(COc2ccc3sc(C)nc3c2)on1	-6.7
CCOC(=O)CCC(=O)O[C@H]1[C@H](O[C@@H]2[C@@H](C)[C@H](O[C@H]3C[C@@](C)(OC)[C@@H](O)[C@H](C)O3)[C@@H](C)C(=O)O[C@H](CC)[C@@](C)(O)[C@H](O)[C@@H](C)C(=O)[C@H](C)C[C@@]2(C)O)O[C@H](C)C[C@@H]1N(C)C	-7.2
CSc1nc2nc(C)c(CCC(=O)NC(C)c3ccc(F)c(F)c3)c(C)n2n1 (stereo not drawn)	2.5
CC(=O)N[C@@H]1CCN(C(=O)CN2C(=O)C(Oc3ccccc3)C2c2cccnc2)C1 (stereo partly drawn)	-6.8
CCc1nn(C)c(C(=O)O)c1N	7.4
CCN1C(=Cc2ccc3cc(C)ccc3[n+]2CC)Sc2ccccc21	10.9
c1cc(-c2n[nH]c(C3CCCCC3)n2)c2cccnc2c1	-5.2
O=C(NC(C(=O)N1CCSCC1)c1ccccc1)c1ccccc1 (stereo not drawn)	-23.4
Cc1cc(NC(=O)c2cc(C)n(C(C)C)c2C)ccc1Oc1cccnc1	-1.3
CCc1ncc(NC(=O)c2ccc(C)c(Cl)c2)cn1	-9.1
CCOc1ccc2nc3cc(N)ccc3c(N)c2c1	92.1*!
Cc1ccc(Cl)cc1N=Cc1nc(-c2cccc3ccccc23)oc1O	82.6*
CCCSc1nnc2c(n1)-c1cccc3cccc-2c13	-12.1
OCC1(CCCc2ccccc2)CCN(C2CCOCC2)CC1	-5.5
O=S(=O)(O)c1cc(N=C=S)ccc1/C=C/c1ccc(N=C=S)cc1S(=O)(=O)O	97.9*
CC(C)c1nc(NC(=O)c2[nH]ncc2Br)n(C)n1	93.7*
COc1cc(Cl)c(S(=O)(=O)N2CCN(c3cccc(C)c3C)CC2)cc1Cl	4.0
CCOc1ccc(C(=O)c2nc3c(n2O)CCCCC3)cc1OCC	-2.7
Cc1nn2cc(CNC(=O)CN3CCOc4ccccc4C3)nc2s1	-16.5
Cc1ccccc1CC1(CO)CCCN(C(=O)CN2CCOc3ccccc3C2)C1 (stereo not drawn)	-9.0
COC(=O)c1ccc(NC(=O)c2cn(C)c3c(=O)n(-c4ccccc4)c(=O)[nH]c23)cc1	-18.3
CC(=NCCc1ccccc1)c1c(C(F)(F)F)[nH]n(-c2nc3ccccc3s2)c1=O	5.7
Cc1ccc(-c2cnc(C3CCCCN3C(=O)C3CCCO3)[nH]2)cc1 (stereo not drawn)	-11.2
Cc1cc(Cl)ccc1N=Cc1nc(-c2ccccc2Br)oc1O	-12.9
COc1ccc(/C=C2N=C(/C=C/c3cccc(Cl)c3Cl)OC\2=O)cc1	-0.4
COC(=O)C1=C(C(=O)OC)[C@](C#N)(c2ccccc2)O[C@]1(C#N)c1ccccc1	-1.8

Compound activity from PubChem.
